This is a sample that favours compounds with a hit; in the whole collection about 3.5% have one here.
GPR151 ag – activators of human GPR151 | AID 1508602 | PathHunter beta-arrestin GPR151 cells, luminescence | Q8TDV0 | 1% of 650,000 active | activation, % at 11.2 µM; in the data active = activation above about 4.9%
FBW7 activator – human FBW7 E3 ligase activation, primary screen; Q969H0; AlphaScreen FBW7–phospho-cyclin E peptide binding, activator screen; normalized activity (activation), % at 26.1 µM; 0.13% of 650,000 active; in the data active = normalized activity above about 1.9%;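 note: purified mutant Fbw7 with reduced substrate affinity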
Target sequence (Q969H0 whole entry, looked up): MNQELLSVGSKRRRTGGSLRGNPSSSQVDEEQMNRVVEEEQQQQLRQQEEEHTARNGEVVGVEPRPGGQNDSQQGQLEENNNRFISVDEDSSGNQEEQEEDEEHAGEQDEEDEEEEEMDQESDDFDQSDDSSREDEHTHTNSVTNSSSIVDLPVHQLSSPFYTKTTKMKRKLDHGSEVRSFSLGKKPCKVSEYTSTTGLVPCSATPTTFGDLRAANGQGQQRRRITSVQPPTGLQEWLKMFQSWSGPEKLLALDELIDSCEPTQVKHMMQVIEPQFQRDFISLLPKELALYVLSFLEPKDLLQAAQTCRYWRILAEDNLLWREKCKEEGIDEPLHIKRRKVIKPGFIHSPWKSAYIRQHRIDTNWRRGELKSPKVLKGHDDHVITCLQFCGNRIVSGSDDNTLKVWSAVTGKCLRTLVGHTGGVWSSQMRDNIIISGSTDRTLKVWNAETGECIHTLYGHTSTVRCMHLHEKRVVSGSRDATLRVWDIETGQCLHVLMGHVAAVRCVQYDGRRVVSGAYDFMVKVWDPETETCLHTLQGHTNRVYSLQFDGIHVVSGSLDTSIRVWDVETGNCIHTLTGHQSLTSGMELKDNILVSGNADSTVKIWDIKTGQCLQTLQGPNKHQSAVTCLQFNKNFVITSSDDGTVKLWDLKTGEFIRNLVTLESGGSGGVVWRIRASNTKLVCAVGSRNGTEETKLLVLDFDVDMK
MITF primary – inhibitors of human MITF | 0.91% of 650,000 active | O75030 | AlphaScreen MITF homodimerization, bead proximity signal | inhibition, % at 2.6 µM; in the data active = inhibition above about 50%
TEAD-YAP inh – TEAD-YAP interaction inhibition; 1.4% of 640,000 active; inhibition, % at 9.12 µM; AID 1259422; HEK-TIYL cells, TEAD-Gal4/YAP UAS-luciferase luminescence; in the data active = inhibition above about 32%
GPR151 conf act – confirmation of human GPR151 activators. shares compounds with GPR151 ag. GPR151 PathHunter beta-arrestin cells, luminescence, 90 min; % of EA-reagent control over plate median. activation, % at 11.2 µM. 6,700 tested, under 10 active. AID 1508609;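 active = mean percent activation across replicates above the confirmation screen cutoff of 4.91%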
GPR119 ag – GPR119 activation, counter-screen for GPR151 activators | shares compounds with GPR151 ag | GPR119 PathHunter beta-arrestin cells, luminescence, 90 min; 0 = compound-well median, 100 = enzyme-acceptor control | activation, % at 11.2 µM | 0.3% of 6,700 active;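 active = mean percent activation in the counterscreen above 29.09%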;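 note: counterscreen on off-target GPR119 to flag nonselective hits from the GPR151 activator screen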
A number is an active result; - = inactive; . = not tested or not shown; ! = not confirmed by another sample.

SMILES	GPR151 ag	FBW7 activator	MITF primary	TEAD-YAP inh	GPR151 conf act	GPR119 ag
O=C(O)CN=C1NC2(CCCC2)Cc2ccccc21	-	-	-	-	.	.
C[N+](C)(CCCC(=O)c1ccc(C(=O)CCC[N+](C)(C)Cc2ccccc2Cl)cc1)Cc1ccccc1Cl	5.8	-	-	-	-	-
CC(C(=O)Nc1nc2ccccc2s1)N1C(=O)c2ccccc2C1=O (centres undefined)	9.7	-	-	-	-	-
N#Cc1c(NC(=O)c2ccc(S(=O)(=O)N3CCCCC3)cc2)sc2c1CCC2	-	-	-	-	.	.
COc1ccc(-c2[nH]ncc2CN[C@@H]2C[C@@H](C(=O)NC(C)C)N(Cc3ccccc3)C2)cc1	5.7	-	-	-	-	-
C/C(O)=C\c1nc2ccccc2[nH]c1=O	6.9	-	-	-	-	-
O=S(=O)(c1ccc(N2CCCC(C(F)(F)F)C2)nc1)N1CCCC1 (centres undefined)	5.8	-	-	-	-	-
O=C(NCCCN1CCN(c2ccc(Cl)cc2)CC1)Nc1ccccc1	6.6	-	-	-	-	-
O=C(CN1CCSCC1)N/N=C/c1cccc2ccccc12	-	-	-	-	.	.
COc1ccccc1OCC(=O)O/N=C(\N)Cc1ccc(Cl)cc1Cl	-	-	-	-	.	.
NC(=O)c1c(NC(=O)c2cccc3ccccc23)sc2c1CCC2	-	-	-	-	.	.
O=C(NCCCn1ccnc1)c1cc2nc(-c3ccc([N+](=O)[O-])cc3)cc(C(F)(F)F)n2n1	-	-	-	-	.	.
COc1ccc(/C=C2\SC(=O)N(CC(=O)Nc3ccc(F)cc3)C2=O)cc1O	6.2	-	-	-	-	-
Cc1sc2ncn(CC(=O)NCC(=O)NCCC3=CCCCC3)c(=O)c2c1C	-	-	-	-	.	.
Cc1nc(CCNC(=O)CN2Cc3ccccc3OC(c3ccsc3)C2)n[nH]1 (centres undefined)	-	-	-	-	.	.
O=C(Nc1ccc2c(c1)OCO2)c1ccnc(N2CCC(N3CCOCC3)CC2)c1	5.7	-	-	-	-	-
O=C(NS(=O)(=O)c1ccccc1)c1cccc(Br)c1	5.9	-	-	-	-	-
O=C(c1cccnc1Nc1ccc(F)cc1)N1CCCC1	-	-	-	-	.	.
O=C(Nc1nnc(COc2ccccc2)o1)c1cc(Br)ccc1Cl	4.9	-	-	-	-	-
CSc1ccc(CNc2ncc(-c3ccccc3)n2C)cc1	7.7	-	-	-	-	-
COc1cc(CNc2nc(C)c(-c3ccn(CCO)n3)s2)cc2c1OCO2	-	-	-	-	.	.
CCCCCN(C(=O)NC(=O)Nc1ccccc1OC)S(=O)(=O)c1ccc(C)cc1	-	-	-	-	.	.
CCc1ccccc1NC(=S)Nc1nc2ccc(F)cc2s1	5.5	-	-	46	-	-
COc1ccc(C(=O)CSCC(=O)Nc2ccccc2)cc1	-	-	-	-	.	.
c1ccc(-c2ccccn2)nc1	-	-	-	-	.	.
SMILES	GPR151 ag	FBW7 activator	MITF primary	TEAD-YAP inh	GPR151 conf act	GPR119 ag
CCCC(=O)N1c2ccccc2NC2=C(C(=O)CCC2)C1c1ccco1 (centres undefined)	-	-	-	-	.	.
Cc1cc(NC(=O)c2ccc([N+](=O)[O-])o2)n(-c2nc3ccccc3[nH]2)n1	-	-	-	-	.	.
COc1ccc2c(CNCc3ccc(C)cc3)c(C(=O)O)n(Cc3ccccc3F)c2c1	-	-	-	-	.	.
CCOc1ccc(N2CCN(CCNC(=O)Nc3cccc(Cl)c3)CC2)cc1	5.5	-	-	-	-	-
CCCCC[C@H](O)/C=C/C1=C(CCCCCCC(=O)O)C(=O)CC1	5.6!	-	-	-	-	-
Cc1ccc(OCCNC(=O)C(=O)NCc2ccco2)cc1	6.5	-	-	32.7	-	-
COc1cc(C2Nc3ccccc3NC3=C2C(=O)CC(c2ccc4c(c2)OCO4)C3)ccc1OC(C)=O (centres undefined)	17	-	-	-	-	-
CC(C(=O)Nc1cccc(C(F)(F)F)c1)N(c1ccc(Cl)cc1)S(C)(=O)=O (centres undefined)	6.8	-	-	-	-	-
O=C(CSc1nnnn1-c1ccccc1)OCc1ccc([N+](=O)[O-])cc1	-	-	-	-	.	.
O=C(CC1OCCN(Cc2ccccc2)C1=O)Nc1ccc2c(c1)OCO2 (centres undefined)	9.9	-	-	-	-	-
CC(=O)c1cccc(NC(=O)c2ccoc2C)c1	5.9	-	-	-	-	-
COc1cc(NC(=O)c2cc3nc(-c4ccccc4)cc(C(F)(F)F)n3n2)cc(OC)c1OC	-	-	-	-	.	.
N#C/C(=C/c1cn(CC(=O)O)c2ccccc12)C(=O)Nc1ccc(Cl)cc1	8.5	-	-	-	-	-
Cc1cccn2c(CN[C@@H]3CCCC[C@H]3c3ccccc3)c(C(=O)N3CCOCC3)nc12	5.0	-	-	-	-	-
CCOC(=O)/C(C#N)=C/c1cc(Cl)cc(Cl)c1O	-	-	-	-	.	.
O=C(NC1CCC1)c1cnc2scc(-c3ccccc3)n2c1=O	-	-	-	-	.	.
O=C(NC1Cc2ccccc2C1)c1ccc(OC2CCN(C(=O)C3CC3)CC2)cc1	8.1	-	-	-	-	-
CCc1nnc(NS(=O)(=O)c2ccc(NC(=O)CN3C(=O)c4ccccc4C3=O)cc2)s1	7.4	-	-	-	-	-
COc1cccc(-c2noc(CCC(=O)NC(C)C)n2)c1	5.6	-	-	-	-	-
CC(=O)N1CN(Cc2ccccc2)Cc2c1sc1c2CCCC1	5.5	-	-	-	-	-
CCn1cc(CCC(=O)NC(C)C)c2ccccc21	5.6	-	-	-	-	-
CCCCNC(=O)c1nsnc1-c1ccccc1O	-	-	-	-	.	.
NC(=O)NC(=O)COC(=O)c1oc2ccccc2c1COc1ccccc1	-	-	-	-	.	.
COc1ccc(C(=O)N/N=C(\C)CC(=O)N(C)c2ccccc2)c(OC)c1	-	-	-	-	.	.
COc1ccc(N2CC(O)=C(c3nc4ccccc4[nH]3)C2=N)cc1Cl	6.0	-	-	-	-	-
SMILES	GPR151 ag	FBW7 activator	MITF primary	TEAD-YAP inh	GPR151 conf act	GPR119 ag
COc1cccc(-c2ccc(OCCCc3ccccn3)nc2)c1	5.8	-	-	-	-	-
COc1cccc(Nc2nc(-c3ccc(OC)c(F)c3)cs2)c1	-	-	-	-	.	.
Cc1cccc(NC(=O)C2CCCN2C(=O)OC(C)(C)C)c1C (centres undefined)	-	-	-	-	.	.
CCCNc1nc(-c2c(C)noc2C)nc2c1ncn2C1CCCCC1	5.5	-	-	-	-	-
CC(O)c1nc2ccccc2n1CCOc1ccccc1F (centres undefined)	5.1	-	-	-	-	-
O=C(c1cccc(F)c1)N1CCN(Cc2ccc3ccccc3c2)CC1	-	-	-	-	.	.
C=CCNC(=O)c1cc(I)ccc1NC(=O)c1cccnc1	5.7	-	-	-	-	-
CC1(C)NC(=O)N(CCOc2ccc(OCc3ccccc3)cc2)C1=O	7.2	-	-	-	-	-

Source: PubChem BioAssay (The Scripps Research Institute Molecular Screening Center)
